Experimental data as given in the supplement of paper PMC11732987, “Enantioselective OTUD7B fragment discovery through chemoproteomics screening and high-throughput optimisation” (Communications Chemistry, 2025).

What was measured:
Test in all cases: log2 ratio of Biotin-Ahx-Ub-VS probe labelling (fragment/DMSO); higher = less target engagement (more negative = stronger competition), active = hit call of the paper (q ≤ 0.05, log2 ratio ≤ -1)
Settings in all cases: compound concentration: 200 uM; treatment time: 3 h
[1] = biological target: T1, OTUD6B (UniProt Q8N6M0)
T1 sequence (whole entry): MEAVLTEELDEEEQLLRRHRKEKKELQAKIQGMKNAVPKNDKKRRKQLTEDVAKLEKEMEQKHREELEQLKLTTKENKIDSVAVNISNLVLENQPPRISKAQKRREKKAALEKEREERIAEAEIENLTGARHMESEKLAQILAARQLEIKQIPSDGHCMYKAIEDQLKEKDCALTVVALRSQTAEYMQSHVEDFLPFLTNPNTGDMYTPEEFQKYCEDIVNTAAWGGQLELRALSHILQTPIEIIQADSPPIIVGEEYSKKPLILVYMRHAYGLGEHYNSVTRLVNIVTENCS
Procedure, shortened: (§1)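 Global-median-normalised Spectronaut label-free quantities were compared by unpaired t-test, and values are average log2 ratios of fragment over vehicle. Only proteins with ≥2 unique peptides were used. HEK293T lysate (495 µg per sample) was treated in triplicate with fragment at 200 µM or vehicle for 3 h and then with Biotin-Ahx-Ub-VS at 0.5 µM final for 1 h. Labelled DUBs were then NeutrAvidin-enriched, digested with LysC and trypsin, and run by diaPASEF LC-MS/MS.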

[2] = biological target: T2, OTUD7B (UniProt Q6GQQ9)
T2 sequence (whole entry): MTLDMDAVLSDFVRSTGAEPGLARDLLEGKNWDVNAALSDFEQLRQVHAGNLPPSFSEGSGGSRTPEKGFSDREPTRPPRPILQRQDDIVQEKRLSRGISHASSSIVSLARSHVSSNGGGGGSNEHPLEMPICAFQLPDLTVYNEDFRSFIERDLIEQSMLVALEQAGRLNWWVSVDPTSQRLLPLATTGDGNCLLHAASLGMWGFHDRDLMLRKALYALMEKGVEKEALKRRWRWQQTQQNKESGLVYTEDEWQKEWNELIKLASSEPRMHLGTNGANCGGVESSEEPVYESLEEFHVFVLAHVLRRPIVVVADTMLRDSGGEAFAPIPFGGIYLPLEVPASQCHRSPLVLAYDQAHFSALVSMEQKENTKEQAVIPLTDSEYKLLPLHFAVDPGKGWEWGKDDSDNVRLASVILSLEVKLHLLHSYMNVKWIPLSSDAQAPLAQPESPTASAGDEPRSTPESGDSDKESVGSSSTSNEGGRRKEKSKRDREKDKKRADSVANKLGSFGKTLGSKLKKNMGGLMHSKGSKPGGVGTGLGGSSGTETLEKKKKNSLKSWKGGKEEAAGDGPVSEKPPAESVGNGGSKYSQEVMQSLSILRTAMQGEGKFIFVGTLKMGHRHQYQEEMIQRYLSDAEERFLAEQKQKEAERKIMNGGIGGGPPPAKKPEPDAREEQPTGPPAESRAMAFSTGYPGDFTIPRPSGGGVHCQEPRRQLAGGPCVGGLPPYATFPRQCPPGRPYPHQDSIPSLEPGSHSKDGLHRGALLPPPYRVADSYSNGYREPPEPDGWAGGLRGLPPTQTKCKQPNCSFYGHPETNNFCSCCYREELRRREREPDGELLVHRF
Procedure, shortened: as §1

[3] = biological target: PRPF8 (UniProt Q6P2Q9)
Procedure, shortened: as §1

[4] = biological target: T3, PSMD7 (UniProt P51665)
T3 sequence (whole entry): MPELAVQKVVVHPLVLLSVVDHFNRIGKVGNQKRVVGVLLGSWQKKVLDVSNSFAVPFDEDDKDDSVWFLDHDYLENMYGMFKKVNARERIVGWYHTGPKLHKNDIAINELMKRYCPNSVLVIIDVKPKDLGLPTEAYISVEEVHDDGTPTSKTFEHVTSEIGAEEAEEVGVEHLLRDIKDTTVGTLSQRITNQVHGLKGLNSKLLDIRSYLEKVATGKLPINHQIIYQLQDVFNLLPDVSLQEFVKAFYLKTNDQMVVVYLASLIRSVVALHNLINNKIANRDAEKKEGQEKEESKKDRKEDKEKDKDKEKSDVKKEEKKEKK
Procedure, shortened: as §1

[5] = biological target: UCHL1 (UniProt P09936)
Chain of UCHL1 (P09936 whole entry, looked up): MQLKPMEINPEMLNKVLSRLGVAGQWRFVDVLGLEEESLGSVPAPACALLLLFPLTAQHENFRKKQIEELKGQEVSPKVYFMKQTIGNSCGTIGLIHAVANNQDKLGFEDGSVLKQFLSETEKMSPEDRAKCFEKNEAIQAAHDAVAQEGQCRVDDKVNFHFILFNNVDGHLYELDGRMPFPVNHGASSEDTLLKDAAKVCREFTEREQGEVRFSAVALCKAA
Procedure, shortened: as §1

[6] = biological target: T4, UCHL3 (UniProt P15374)
T4 sequence (whole entry): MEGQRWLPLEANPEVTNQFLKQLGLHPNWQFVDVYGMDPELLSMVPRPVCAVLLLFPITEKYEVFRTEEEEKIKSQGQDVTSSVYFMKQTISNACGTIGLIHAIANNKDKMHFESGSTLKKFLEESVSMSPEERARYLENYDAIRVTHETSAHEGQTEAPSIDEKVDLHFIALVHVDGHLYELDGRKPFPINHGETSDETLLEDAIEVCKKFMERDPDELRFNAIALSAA
Procedure, shortened: as §1

[7] = biological target: T5, UCHL5 (UniProt Q9Y5K5)
T5 sequence (whole entry): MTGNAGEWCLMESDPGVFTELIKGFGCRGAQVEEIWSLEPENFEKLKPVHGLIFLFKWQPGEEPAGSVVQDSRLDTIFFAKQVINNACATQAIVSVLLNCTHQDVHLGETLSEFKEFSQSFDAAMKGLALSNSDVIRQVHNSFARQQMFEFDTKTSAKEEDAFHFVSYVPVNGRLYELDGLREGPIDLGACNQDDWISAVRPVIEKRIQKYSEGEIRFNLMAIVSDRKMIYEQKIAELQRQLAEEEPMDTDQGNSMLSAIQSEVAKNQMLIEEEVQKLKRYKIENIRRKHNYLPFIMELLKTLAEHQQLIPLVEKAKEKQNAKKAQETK
Procedure, shortened: as §1

[8] = biological target: USP10 (UniProt Q14694)
Chain of USP10 (Q14694 whole entry): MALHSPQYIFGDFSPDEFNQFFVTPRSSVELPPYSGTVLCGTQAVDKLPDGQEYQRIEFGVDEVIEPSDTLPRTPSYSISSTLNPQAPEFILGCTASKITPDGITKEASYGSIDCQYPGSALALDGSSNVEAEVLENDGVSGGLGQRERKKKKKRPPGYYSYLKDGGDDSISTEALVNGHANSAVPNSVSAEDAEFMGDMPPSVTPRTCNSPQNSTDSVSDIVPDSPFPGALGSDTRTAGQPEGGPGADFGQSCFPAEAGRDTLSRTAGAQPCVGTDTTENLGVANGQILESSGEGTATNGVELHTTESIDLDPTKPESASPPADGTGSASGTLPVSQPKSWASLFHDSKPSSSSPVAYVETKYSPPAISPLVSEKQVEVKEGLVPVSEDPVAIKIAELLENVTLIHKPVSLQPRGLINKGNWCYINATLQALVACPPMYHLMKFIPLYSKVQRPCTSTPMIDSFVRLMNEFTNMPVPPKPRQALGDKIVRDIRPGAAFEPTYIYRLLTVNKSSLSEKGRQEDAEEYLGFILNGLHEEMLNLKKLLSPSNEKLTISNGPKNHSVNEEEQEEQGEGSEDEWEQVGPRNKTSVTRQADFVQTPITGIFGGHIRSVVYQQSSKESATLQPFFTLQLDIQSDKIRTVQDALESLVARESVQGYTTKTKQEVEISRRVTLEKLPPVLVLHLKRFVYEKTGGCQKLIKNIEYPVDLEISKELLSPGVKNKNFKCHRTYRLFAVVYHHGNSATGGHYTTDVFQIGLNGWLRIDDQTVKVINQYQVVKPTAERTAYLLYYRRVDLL
Procedure, shortened: as §1

[9] = biological target: T6, USP15 (UniProt Q9Y4E8)
T6 sequence (whole entry): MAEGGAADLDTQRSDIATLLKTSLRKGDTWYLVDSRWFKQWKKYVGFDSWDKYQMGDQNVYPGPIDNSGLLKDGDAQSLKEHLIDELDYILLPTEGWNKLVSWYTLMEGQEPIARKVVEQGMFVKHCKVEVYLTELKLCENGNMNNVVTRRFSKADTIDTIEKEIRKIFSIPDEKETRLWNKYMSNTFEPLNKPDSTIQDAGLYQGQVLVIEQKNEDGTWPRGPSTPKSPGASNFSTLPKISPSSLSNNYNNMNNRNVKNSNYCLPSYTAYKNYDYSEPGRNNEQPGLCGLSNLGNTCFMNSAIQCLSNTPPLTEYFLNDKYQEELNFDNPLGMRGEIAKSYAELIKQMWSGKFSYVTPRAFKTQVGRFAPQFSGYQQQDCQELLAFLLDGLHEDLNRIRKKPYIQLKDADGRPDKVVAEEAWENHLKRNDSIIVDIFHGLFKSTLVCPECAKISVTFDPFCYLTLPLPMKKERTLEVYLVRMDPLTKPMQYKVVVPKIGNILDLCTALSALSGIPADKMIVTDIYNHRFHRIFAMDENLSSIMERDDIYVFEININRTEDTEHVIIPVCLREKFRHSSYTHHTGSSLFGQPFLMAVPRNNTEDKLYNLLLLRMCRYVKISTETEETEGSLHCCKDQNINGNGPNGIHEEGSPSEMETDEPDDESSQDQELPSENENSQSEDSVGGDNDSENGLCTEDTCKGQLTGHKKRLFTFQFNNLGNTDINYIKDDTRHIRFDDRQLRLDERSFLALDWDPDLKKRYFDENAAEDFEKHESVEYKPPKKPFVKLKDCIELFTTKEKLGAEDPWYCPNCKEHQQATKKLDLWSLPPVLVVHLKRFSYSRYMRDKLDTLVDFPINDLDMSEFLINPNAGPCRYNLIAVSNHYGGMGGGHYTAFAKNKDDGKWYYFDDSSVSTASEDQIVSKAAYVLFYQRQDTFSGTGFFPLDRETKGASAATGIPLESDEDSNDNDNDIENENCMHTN
Procedure, shortened: as §1

Measured: log2 ratio of Biotin-Ahx-Ub-VS probe labelling

O=C(CCl)N1CCc2sccc2C1
active: [2] -1.08 | [5] -1.18
inactive: [1] -0.251 | [3] 0.249 | [4] -0.000885 | [6] -0.458 | [7] -0.259 | [8] -0.16 | [9] -0.737
